Results reported in PubChem BioAssay (NCI).
The panel holds about 83,000 compounds, 20% with a hit somewhere; the sample as a whole holds those more often.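 The endpoint reported here, percent growth, reads 100 for growth as untreated, 0 for no net growth and -100 for all cells dead.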 Active and inactive are the calls of the source. Rule for the calls: active = growth percent below 10; inactive = the rest.

Test system: NCI-H522 lung
Test: NCI-60 one-dose screen, 48 h (100 = growth as untreated, 0 = no growth, -100 = all killed)
Conditions: 10 µM unless noted

Structure (SMILES)	growth
O=C(Nc1cc(F)cc2cccnc12)c1cnc(N2CCNCC2)cn1	54.5% (inactive)
C=CCCC1(C)NC(=O)NC1=O (stereo not given)	86.1% (inactive)
CC(=O)Nc1ccc2nc3ccc(NC(C)=O)cc3[n+](-c3ccccc3)c2c1	88% (inactive)
CCCCCN(CCCCC)CCCCCCCCN1CCCc2ccccc21	34.6% (inactive)
O=C(O)c1cccc(CN2CCN(c3cc4c(cc3F)c(=O)c(C(=O)O)cn4C3CC3)CC2)c1O	87.1% (inactive)

Test system: A549/ATCC NSCLC
Test: as above
Conditions: 10 µM unless noted

Structure (SMILES)	growth
CCOc1ccccc1/C=N\Nc1ccc(S(=O)(=O)c2ccc(N/N=C/c3ccccc3OCC)cc2)cc1	96.7% (inactive)
Nc1ccc(Cl)c([N+](=O)[O-])c1	97.7% (inactive)
Oc1ccc(N=Nc2nccs2)c(O)c1	52.2% (inactive)
O=C(N[C@@H]1CCCc2ccccc21)[C@H](CCC(=O)N1CCN(C2CCCCC2)CC1)N1C(=O)[C@@H](N2C(=O)OC[C@@H]2c2ccccc2)[C@H]1/C=C/c1ccccc1	28% (inactive)
Cc1ccc(NC(=S)/N=c2/n(-c3ccccc3)nc3n2CCN3C2=NCCN2)cc1	106% (inactive)
CCCCC1COc2cccc3c2N1C=C/C3=C\C(=O)n1ccc2ccccc21 (stereo not given)	78.7% (inactive)
COc1cc(C)cc2oc3oc(=O)c(-c4nc5ccccc5s4)cc3c(=O)c12	109% (inactive)
O=C(Nc1ccccc1)Nc1ccc(C(=O)/C=C/c2ccc(N3CCCC3)cc2)cc1	75.5% (inactive)
COc1cc(C)cc2oc3oc(=N)c(C(=O)c4ccccc4)cc3c(=O)c12	109% (inactive)
CC[C@]12C=CCN3CC[C@@]4(c5ccc(OC)cc5N(C)[C@H]4[C@@](O)(C(=O)OC)[C@@H]1OC(=O)CCC(=O)N[C@H](Cc1c[nH]c4ccccc14)C(=O)OC)[C@@H]32	-30.9% [100 µM] (active)
CC(=O)OC[C@]12CC[C@@H]([C@@H](C)C(N)=O)[C@@H]1[C@H]1CC[C@@H]3[C@@]4(C)CC[C@H](OC(C)=O)C(C)(C)[C@@H]4CC[C@@]3(C)[C@]1(C)CC2	9.89% [100 µM] (active)
O=c1c2c3c(sc2n2cnnc2n1Cc1ccccc1)CCCC3	91.7% (inactive)
COc1cc2c(c(OC)c1)C1c3cc(OC)ccc3NC(=O)N1CC2 (stereo not given)	67.2% (inactive)
O=c1cc(-c2ccccc2)oc2cc(OCc3cn(Cc4ccc(F)cc4)nn3)cc(O)c12	81.2% [100 µM] (inactive)
CCN(CC)c1ccc2cc(NC(=O)OCCNC(=O)CCNC(=O)[C@H](CC(C)C)NC(=O)C(C)(C)NC(=O)C(C)(C)NC(=O)[C@H](CC(C)C)NC(=O)CCNC(=O)C(C)(C)NC(=O)[C@H](CC(C)C)NC(=O)CCNC(=O)[C@@](C)(CC)NC(=O)[C@H](C)NC(=O)CCNC(=O)C(C)(C)NC(=O)[C@H](C)NC(=O)[C@@H]3CCCN3C(=O)[C@@](C)(CC)NC(=O)[C@H](Cc3ccccc3)NC(=O)C3CCCN3C(=O)C(C)(C)NC(=O)C3CCCN3C(=O)C(C)(C)NC(C)=O)c(=O)oc2c1 (stereo not given in full)	-76% (active)
CCCCCCCCCCCCCC[n+]1cccc(C(N)=O)c1	69.5% (inactive)
CCOC(CNC(=O)c1cccc([N+](=O)[O-])c1)OCC	83.7% (inactive)
C[n+]1c(-c2ccccc2)c2cc(N)ccc2c2ccccc21	44.4% (inactive)

Structure (SMILES)	growth
C/C=C/C1OC23CCCCC2C(C#N)(C(=N)O3)C1(C#N)C#N (stereo not given)	104% (inactive)
Fc1cc2[nH]ncc2c2c3c(c(-c4cn[nH]c4)nc12)CCCC3	1.75% (active)
CCOC(=O)c1nn(C2CCCCO2)c2ccc(NC(=O)CN3CCCC3)cc12 (stereo not given)	100% (inactive)
Nc1nnc(CSc2nnc3n(Cc4ccccc4)c(=O)c4c5c(sc4n23)CCCC5)s1	95.1% (inactive)
c1cc2ccc1CNCCN1CCNCc3ccc(cc3)Oc3ccc(cc3)CNCCN(CCNCc3ccc(cc3)O2)CCNCc2ccc(cc2)Oc2ccc(cc2)CNCC1	-79.1% (active)
CS(=O)(=O)c1cccnn1	104% (inactive)
N=C(N)c1ccc(-c2ccc(-c3ccc(-c4cccs4)s3)s2)cc1F	15.1% (inactive)
CCCSc1nc(N)nc2nc[nH]c12	105% (inactive)
C[C@H]1[C@H](C)CC[C@]2(C(=O)O)CC[C@]3(C)C(=CC[C@@H]4[C@@]5(C)C/C(=C/c6cccnc6)[C@H](O)C(C)(C)[C@@H]5CC[C@]43C)[C@H]12	8.85% [100 µM] (active)
O=C1CC(c2ccccc2)Cc2nc3ccc(Br)cc3cc21 (stereo not given)	23.8% (inactive)
C1=C[C@H]2O[C@@H]1c1ccc3[nH]ccc3c12	89.4% (inactive)
CCN(CC)c1ccc(/C=C/c2ccc3cc(C)ccc3[n+]2CC)cc1	8.77% (active)
O=C(Nc1cc(F)cc2cccnc12)c1cnc(N2CCNCC2)cn1	88.1% (inactive)
C=CCCC1(C)NC(=O)NC1=O (stereo not given)	93.4% (inactive)
CC(=O)Nc1ccc2nc3ccc(NC(C)=O)cc3[n+](-c3ccccc3)c2c1	106% (inactive)
CCCCCN(CCCCC)CCCCCCCCN1CCCc2ccccc21	95.8% (inactive)
O=C(O)c1cccc(CN2CCN(c3cc4c(cc3F)c(=O)c(C(=O)O)cn4C3CC3)CC2)c1O	99.5% (inactive)
